An excerpt weighted towards active compounds, which were near 1.5% of everything screened.
Nrf2 activator – qHTS of Nrf2 Activators | AREc32 ARE-luciferase reporter (MCF7-derived line), luminescence, 24 h | Potency, µM (highest dose often 46.1 µM), most hits filed as activators | 0.31% of 410,000 active | AID 624171, 2012; further: nearly all actives have a fitted effect of over 65% in size
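Reporter line AREc32 (ARE-Fluc), seeded overnight in OPTI-MEM with 5% FBS; compound pin-transferred, 24 hr at 37 deg C, 5% CO2; luminescent read-out.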
IL2 activator – qHTS of IL-2 Activators; IL-2 activation reporter assay, cell-based qHTS; stimulated with anti-CD3/CD4/CD28 beads; in transgenic mouse T cells; activation, % (series mostly up to about 46 µM); 0.065% of 360,000 active; in the data active means activation above about 50%; inconclusive means mostly about 30% to 49%
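Screening format: compound pinned onto unstimulated transgenic mouse T cells, 60 min incubation, then anti-CD3/anti-CD4/anti-CD28 bead stimulation for 18 hours at 37 degrees C, followed by EGFP and DsRed detection.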
Integrin act MD – qHTS for Activators of Integrin-Mediated Alleviation for Muscular Dystrophy; 0.064% of 350,000 active; Potency, µM (series often up to 38.3 µM), hits mostly activators; alpha7betagal myoblasts, beta-gal FDG fluorescence, 48 h; AID 624291, 2012; further: nearly all actives have a fitted effect of over 60% in size
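alpha7betagal+/- myoblasts (passage 13, 250/well) treated 48 h at 37C with compounds at 1:260 dilution of DMSO stock. Lysed, then beta-galactosidase activity read as FDG fluorescence (ex 480/em 540) after 30 min, with pre-read for autofluorescence.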
12-LOX inh – Primary qHTS assay for inhibitors of human arachidonate 12S-lipoxygenase (ALOX12): Round 2; 1.1% of 580,000 active; Potency, µM (top dose mostly 108 µM), usual class: inhibitors; purified 12hLO, xylenol orange hydroperoxide absorbance; Polyunsaturated fatty acid lipoxygenase ALOX12 (Homo sapiens), P18054
Target sequence (P18054 whole entry, looked up): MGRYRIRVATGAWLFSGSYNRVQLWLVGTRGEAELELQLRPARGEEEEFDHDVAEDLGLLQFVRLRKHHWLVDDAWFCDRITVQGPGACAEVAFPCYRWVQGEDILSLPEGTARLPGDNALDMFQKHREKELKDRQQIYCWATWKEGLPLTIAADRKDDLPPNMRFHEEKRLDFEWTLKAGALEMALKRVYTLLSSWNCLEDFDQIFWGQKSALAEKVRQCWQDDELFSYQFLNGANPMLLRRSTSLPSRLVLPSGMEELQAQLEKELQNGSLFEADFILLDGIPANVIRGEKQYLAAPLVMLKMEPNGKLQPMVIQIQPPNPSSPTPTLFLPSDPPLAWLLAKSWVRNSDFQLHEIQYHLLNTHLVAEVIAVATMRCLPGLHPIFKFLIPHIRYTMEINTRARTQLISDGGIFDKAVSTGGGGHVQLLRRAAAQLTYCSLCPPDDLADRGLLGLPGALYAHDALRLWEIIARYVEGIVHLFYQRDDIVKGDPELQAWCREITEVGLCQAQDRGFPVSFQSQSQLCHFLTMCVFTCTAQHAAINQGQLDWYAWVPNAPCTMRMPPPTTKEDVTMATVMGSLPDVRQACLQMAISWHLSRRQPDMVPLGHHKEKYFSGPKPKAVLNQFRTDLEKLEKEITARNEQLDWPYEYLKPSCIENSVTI
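Purified human 12hLO (150 nM final) in 25 mM Hepes, 0.01% Triton X-100, pH 7.0 was preincubated 15 min at room temperature with compound. Then 40 uM arachidonic acid was added, 30 min. Hydroperoxide was read by Fe-XO absorbance ratio 573/405 nm.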
uPA surface inh – qHTS for Inhibitors of Cell Surface uPA Generation; Potency, µM (doses to about 38.3 µM), actives largely listed as inhibitors; cell surface uPA generation assay, qHTS; AID 540303, 2011; 0.31% of 330,000 active; active means well fitted inhibition curve with a large enough effect; inconclusive means small, poorly fitted or top-dose-only effect; inactive means no such curve, though single readings can be large or run the other way; tested in mouse RAW 264.7 cells; further: nearly all actives have a fitted effect of over 55% in size
A number is an active result; 0 = inactive; ? = inconclusive; - = no result given; [ ] = another dose, or the depositor's remark. Unless noted, the call rests on the fitted dose curve; in most records, active means well fitted curve in the direction sought with a large enough effect; inconclusive means small, poorly fitted or top-dose-only effect, or another doubt; inactive means no such curve, though single readings can be large; an effect the other way counts as inactive or inconclusive.

SMILES | Nrf2 activator | IL2 activator | Integrin act MD | 12-LOX inh | uPA surface inh
O=C(NCCn1cccc1-c1nc(-c2ccccc2)no1)c1ccccc1F | - | - | - | 0 | -
O=C(N/N=C\c1cn[nH]c1-c1ccccc1)c1ccc([N+](=O)[O-])cc1 | 0 | 0 | 0 | 0 | 0
COc1ccc(CN2CCN(Cc3c[nH]c4ccccc34)CC2)cc1OC | 0 | 0 | 0 | 1.1µM | -
CC1(C)Cc2c(sc(NC(=S)NC(=O)c3ccccc3)c2C(=O)O)CO1 | 0 | 0 | 0 | 28µM | 0
Cc1ccncc1-c1c(C)nn2c1N(Cc1ccc(C(=O)O)cc1)CCC2 | - | - | - | 16µM | -
O=C1C=CC(=O)N1N(c1ccccc1)c1ccccc1 | ? | 0 | 0 | 35µM | 0
Cc1cc(OCC(O)CN2CCN(c3cccc(Cl)c3)CC2)ccc1Cl (configuration not stated) | 0 | - | - | 40µM | -
O=C(/C=C/c1ccc(-c2ccccc2Cl)o1)c1ccccc1 | - | - | - | 20µM | -
COc1ccccc1N1CCN([C@@H]2[C@H](O)[C@H](CO)O[C@@H]2CNC(=O)c2cccc(F)c2)CC1 | - | - | - | 0 | -
COCCNC(=O)Cn1ccc2cc(Cl)ccc21 | - | - | - | 0 | -
Cc1ccc(N=C2NC(=O)/C(=C/C=C/c3ccco3)S2)cc1 | 2.5µM | 0 | 0 | 32µM | 0
CCc1nc2ccc(C(=O)NC(C)c3ccccc3)cc2nc1CC (configuration not stated) | - | - | - | 0 | -
COc1ccc(NC(=O)COCC(=O)N(c2ccccc2)c2ccccc2)cc1 | - | - | - | 0 | -
COCCNc1nc(-c2ccsc2)nc2ccccc12 | - | - | - | 0 | -
COc1ccc(CCn2c(C)cc(C(=O)CCl)c2C)cc1OC | 0 | 0 | 0 | 0 | 8.91µM
CCN(C(=O)C=Cc1ccco1)c1ccccc1 | 14.1µM | 0 | 0 | ? | 0
COc1ccc(C2/C(=C(\O)c3ccc(C)cc3)C(=O)C(=O)N2CCCO)cc1 (configuration not stated) | - | - | - | 0.562µM | -
COc1cccc(-c2cc(-c3cn[nH]c3)c3cncn3c2)c1 | - | - | - | 0 | -
Oc1c(CN2CCOCC2)ccc2ccccc12 | 0 | 0 | 0 | 44.7µM | 0
O=C(c1cccc(Cl)c1)N1CCC(c2nn(-c3ccc(Cl)cc3)c(=O)[nH]2)CC1 | - | - | - | 14µM | -
CCOc1ccc(NC(=O)CN(C)C(=O)c2cn3ccccc3n2)cc1OCC | 0 | 0 | 0 | 0 | 0
CC(=O)N1CCC(N[C@@H]2C[C@H](COc3cccc(C)n3)[C@@H](O)[C@H]2O)CC1 | - | - | - | 16µM | -
COc1cccc(C(=O)N(C)Cc2cccc(C(F)(F)F)c2)c1 | - | - | - | 0 | -
O=C(Nc1ccc2ccccc2n1)c1ccc(S(=O)(=O)N2CCCCC2)cc1 | - | - | - | 0 | -
O=C(NC1CCCCC1)N1CCN(c2ccc(Cl)nn2)C(=O)C1 | - | - | - | 0[6.33 µM] | -
SMILES | Nrf2 activator | IL2 activator | Integrin act MD | 12-LOX inh | uPA surface inh
CCCCN=Cc1c(C)[nH]n(-c2ccccc2)c1=S | 0 | 0 | 0 | 22µM | 0
COc1nccc(NCc2ccccc2)c1C#N | 0 | 0 | 10µM | 0 | 0
COc1ccc2c3c([nH]c2c1)[C@@H](CO)N(Cc1ccccc1)CC31CN(C(=O)Cc2ccccc2)C1 | - | - | - | 5.01µM | -
O=C(Nc1nc(-c2ccccn2)cs1)c1cccc(S(=O)(=O)N2CCOCC2)c1 | 0 | 0 | 0 | 0 | 10µM
COC(=O)[C@@H]1Cc2c([nH]c3ccccc23)C(C)(C)N1C(=O)CCl | 10µM | 0 | 0 | ? | 0
COc1ccc(C(=O)N2CCC[C@H]2c2nc(-c3ccc(OC)c(OC)c3)no2)cc1OC | - | - | - | 0 | -
O=C(Nc1cccc(C(F)(F)F)c1)c1cc(-c2ccc[nH]2)n[nH]1 | - | - | - | 15.8µM | -
CCC(C)Sc1ccc(-c2nc3ccc(C)cn3c2NCc2ccccc2)cc1OC (configuration not stated) | 0 | 0 | 0 | - | 5.6µM
O=C1C=C(c2cccc(Cl)c2O)C[C@@H](c2ccc3c(c2)OCO3)C1 | 0 | 0 | 0 | ? | 0
C/C(=N\Nc1ccc(Br)cc1)c1ccc2c(c1)Cc1ccccc1-2 | - | - | - | 10µM | -
Cc1ccc(OC2(C(=O)N[C@H]3CCc4ccccc43)CCNCC2)cc1 | - | - | - | 0 | -
COc1ccc(S(=O)(=O)/N=C2/NC(=O)/C(=C/c3ccco3)S2)cc1 | 0 | 0 | 0 | 17.8µM | 0
Fc1ccc(NC(=S)NCCN2CCOCC2)cc1 | 0 | 0 | ? | 0 | 0
CC1(c2ccccc2)N(Cc2ccccc2C#N)C(=O)OC12CCN(Cc1c[nH]c3ccccc13)CC2 (configuration not stated) | - | - | - | 32µM | -
Cc1ccc(S(=O)(=O)NC(Cc2ccccc2)C(=O)NN)cc1 (configuration not stated) | 0 | 0 | 0 | 0 | 0
O=C(CCl)NCCN1C(=O)S/C(=C\c2cccnc2)C1=O | 13µM | 0 | 0 | ? | 0
O=C1ON=C(c2ccccc2)/C1=C\c1ccco1 | 0 | 0 | 0 | 6.3µM | 0

Bioassay records from PubChem BioAssay.
